High-throughput results from PubChem BioAssay.
Sampled rows, rich in hits. Any-hit rate of the full collection: about 3.2%.
CaV13 ICDI inh: Disruptors of the CACNA1D IQ motif to Ca2+-dependent inactivation inhibitor domain association, primary screening, Förster resonance energy transfer in intact living …; HEK cells, CFP/YFP FRET ICDI-IQ, plate reader, 10 min; percent FRET-ratio fall versus neutral wells; inhibition, % at 12.3 µM; actives 0.098% (n = 340,000); AID 743397;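 active means mean replicate inhibition of at least 30% and at least 1% of replicates passing that level; inconclusive means only one of the two criteria is met; inactive means neither criterion is met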;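 further: 0% = median of the neutral control wells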
INS-1E GSIS act: GLuc luminescence reporter in INS-1E cells, primary screen for activators of glucose-dependent secretion of insulin | AID 743287 | INS-1E GLuc reporter insulin secretion, 2-3 h | actives 0.61% (n = 370,000) | activation, % at 16.6 µM;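 active means lowest replicate activation of at least 40%, so every replicate reaches that level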;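 further: 0% = median of neutral control wells and 100% = median of IBMX positive control wells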
PGC1a acetyl inh: lowers PGC1a acetylation signal in U2OS cells; actives 0.17% (n = 350,000); inhibition, % at 15.6 µM; AlphaScreen anti-acetyl-lysine; with virally co-expressed GCN5 acetyltransferase;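 active means every replicate shows inhibition of at least 40%; inconclusive means mean inhibition at least 40% but some replicate below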;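 further: 0% = neutral control wells and 100% = positive control wells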
ERAP1 inh: blocks human ERAP1 aminopeptidase activity. recombinant ERAP1, Leu-AMC fluorescence, 60 min. inhibition, % at 10.7 µM. actives 0.15% (n = 340,000);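 active means mean replicate inhibition of at least 30%, or all replicates individually reaching that 30% level; inactive means mean below 30% and not every replicate reaching it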;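 further: 0% = neutral control wells and 100% = L-leucinethiol positive control wells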
Target sequence (Q9NZ08 whole entry, looked up): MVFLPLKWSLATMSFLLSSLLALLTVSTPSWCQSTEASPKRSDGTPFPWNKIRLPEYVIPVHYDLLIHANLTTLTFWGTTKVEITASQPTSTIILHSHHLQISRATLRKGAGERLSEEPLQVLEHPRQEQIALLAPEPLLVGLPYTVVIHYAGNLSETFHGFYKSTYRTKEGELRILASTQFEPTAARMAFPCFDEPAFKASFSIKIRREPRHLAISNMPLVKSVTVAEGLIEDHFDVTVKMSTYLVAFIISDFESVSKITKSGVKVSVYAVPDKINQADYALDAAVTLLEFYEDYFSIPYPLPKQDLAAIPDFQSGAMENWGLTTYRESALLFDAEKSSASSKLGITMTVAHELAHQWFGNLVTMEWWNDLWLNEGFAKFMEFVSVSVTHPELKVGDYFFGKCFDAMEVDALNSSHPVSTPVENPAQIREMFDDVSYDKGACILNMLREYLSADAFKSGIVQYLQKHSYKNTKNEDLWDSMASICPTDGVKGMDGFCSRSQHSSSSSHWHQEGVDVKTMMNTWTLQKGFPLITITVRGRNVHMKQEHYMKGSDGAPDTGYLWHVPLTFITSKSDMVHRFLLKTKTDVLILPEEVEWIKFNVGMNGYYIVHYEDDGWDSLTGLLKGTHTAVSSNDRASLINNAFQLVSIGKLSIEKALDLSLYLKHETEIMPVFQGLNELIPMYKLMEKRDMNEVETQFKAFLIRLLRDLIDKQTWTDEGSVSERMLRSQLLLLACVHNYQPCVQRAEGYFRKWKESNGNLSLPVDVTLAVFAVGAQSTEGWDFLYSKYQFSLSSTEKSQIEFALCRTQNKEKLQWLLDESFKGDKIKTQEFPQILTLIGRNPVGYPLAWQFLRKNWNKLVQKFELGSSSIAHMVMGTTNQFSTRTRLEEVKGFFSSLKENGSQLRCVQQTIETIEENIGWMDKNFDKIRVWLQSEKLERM
rRNA inh HTS: selective bacterial rRNA inhibition in E. coli | actives 1.6% (n = 350,000) | GFP signal change (wild-type ribosome), % (concentration not given with the values) | AID 720706 | E. coli WT GFP vs humanized-ribosome RFP mutants, fluorescence, 24 h; stronger effect = lower value; DMSO median 0, no signal -100;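 active means significant combined selectivity score with lowered wild-type GFP, culture density cut under 30%, mutant RFP and density less affected; inactive means any of these conditions unmet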
DENV2 CPE: DENV2-induced cell death inhibition; DENV2-infected cells, cytopathic effect rescue, plate reader; CPE inhibition, % at 9.99 µM; actives 1.7% (n = 350,000); AID 651640; in the data active means CPE inhibition above about 20%, passing the limit was not always enough; inconclusive means no clear call, values can overlap the other calls; tested in BHK-21 cells;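 further: 0% = median of neutral control wells and 100% = median of positive control wells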
* marks the source's active call; other numbers are inactive results; ? = inconclusive; . = not tested or not shown.

SMILES | CaV13 ICDI inh | INS-1E GSIS act | PGC1a acetyl inh | ERAP1 inh | rRNA inh HTS | DENV2 CPE
Cc1noc(C)c1S(=O)(=O)Nc1ccc2c(c1)C(=O)N([C@H](C)CO)C[C@@H](C)[C@@H](CN(C)CC1CC1)O2 | . | 16.2 | 8.8 | -1.7 | 1.9 | 6.2
CCCC(=O)Nc1ccc2c(c1)C(=O)N(C)[C@H]1CC[C@H](CC(=O)NCCCN(C)C)O[C@H]1CO2 | . | 5.3 | -4.1 | 2.5 | 3.1 | 48.8*
O=C(c1ccc(Cl)cc1)N1CCN(c2cccc3[nH]ccc23)CC1 | -5.0 | -13.6 | . | -0.9 | -25.2* | 2.5
COc1ccc(S(=O)(=O)Nc2cccc3c2O[C@@H](CN(C)C(=O)Nc2cccc4ccccc24)[C@@H](C)CN([C@@H](C)CO)C3=O)cc1 | . | -14.9 | 18.1 | . | 0.2 | .
COCC(=O)Nc1ccc2c(c1)C(=O)N(C)C[C@H](OC)[C@H](C)CN(C(=O)CC1CC1)[C@H](C)CO2 | . | -0.2 | 12.4 | -2.4 | 2.0 | 42.5*
Cc1noc(C)c1S(=O)(=O)NC(=O)C1(C)CCN1C(=O)C1(c2ccc(Cl)cc2)CCC1 (stereo not given) | -4.8 | 55.3* | 5.0 | 1.9 | 2.3 | -14.3
Cc1ccc(/C=C/C(=O)N(Cc2cccs2)C2CCS(=O)(=O)C2)cc1 (stereo not given) | -4.7 | 18.7 | -1.1 | -2.0 | -29.0* | -4.1
CCOC(=O)c1c(C)nc(C(Cl)(Cl)Cl)nc1N | -2.5 | -5.7 | 2.8 | -0.1 | -36.6* | .
C[C@H]1CCCCO[C@@H](CN(C)S(=O)(=O)c2cn(C)cn2)[C@@H](C)CN([C@@H](C)CO)C(=O)c2cc(NS(=O)(=O)c3ccc(Cl)cc3)ccc2O1 | . | -11.3 | -13.7 | -1.3 | -3.1 | 47.3*
Cn1c(=O)[nH]c(=O)c2c1nc(N1CCNCC1)n2Cc1ccccc1 | -1.3 | 17.4 | -5.4 | -1.3 | 19.1 | 4.5
CC(=O)Oc1ccc2c(=O)c(-c3ccccc3)coc2c1 | -6.4 | 11.2 | 1.5 | -0.9 | -24.4* | -2.8
COc1ccc(-c2cnc3c(c2)C(=O)N([C@@H](C)CO)C[C@H](C)[C@@H](CN(C)C(=O)C2CCC2)O3)cc1 | . | -8.2 | 0.1 | 0.9 | -5.3 | 17.5
O=[N+]([O-])c1cc2c(c(CSc3nnc4ccccn34)c1)OCOC2 | -7.7 | 3.7 | . | . | . | .
C[n+]1cccc(/C=N/NC(=O)CC23CC4CC(CC(C4)C2)C3)c1 | -5.7 | -18.8 | 8.8 | 95.9* | 10.0 | 1.4
OCCN1CCN(CC(O)COc2ccc(C34CC5CC(CC(C5)C3)C4)cc2)CC1 (stereo not given) | 1.0 | 90.3* | -20.5 | 7.6 | -47.2 | -1.0
C[C@@H]1CN([C@@H](C)CO)S(=O)(=O)c2ccc(-c3cccnc3)cc2O[C@@H]1CN(C)C(=O)c1ccc2c(c1)OCO2 | . | 3.6 | 2.7 | . | -1.6 | -2.1
COc1cccc(NC(=O)N(C)C[C@@H]2Oc3ncc(/C=C/c4ccccc4)cc3C(=O)N([C@H](C)CO)C[C@@H]2C)c1 | . | -18.4 | 2.5 | . | -8.4 | -1.2
COc1ccc(NC(=O)N(C)C[C@@H]2OCc3cn(nn3)CCCC(=O)N([C@H](C)CO)C[C@@H]2C)cc1 | . | 5.6 | 2.2 | . | 0.2 | .
CC(=O)Nc1cccc(Oc2nc(NCC3CC3)nc3ccsc23)c1 | -5.5 | 10.2 | 13.1 | -2.8 | -35.3 | -11.4
C[C@@H]1CCCCO[C@@H](CN(C)Cc2ccc(C(F)(F)F)cc2)[C@@H](C)CN([C@H](C)CO)C(=O)c2cc(NC(=O)c3ccccc3)ccc2O1 | . | -1.0 | -8.9 | 1.4 | -1.5 | 25.1*
CCCCC1=CC2=CC(=O)C(C)(OC(=O)CC)C(=O)C2=CN1c1cccc(C#N)c1 (stereo not given) | -7.6 | . | 6.8 | 5.5 | -16.1 | 25.8*
Nc1ccc(N=Nc2ccccc2)c2ccccc12 | -19.9 | -7.9 | . | -1.7 | 3.5 | -4.1
O=C(O)c1ccc(S(=O)(=O)N(Cc2ccc(F)cc2)C2CCCCC2)cc1 | -4.2 | . | 1.8 | -1.3 | -22.2* | -3.6
C/C=C/c1cccc(-c2nc(C(=O)NCc3ccc(OC)cc3)cc3c2[C@@H](CCO)N([S@](=O)C(C)(C)C)C3)c1 | . | -1.2 | 6.1 | -3.1 | -0.1 | 3.5
COc1ccc(CCNC(=O)CCNC(=O)c2ccco2)cc1OC | -5.3 | 38.2 | . | -2.1 | -4.7 | -0.1
SMILES | CaV13 ICDI inh | INS-1E GSIS act | PGC1a acetyl inh | ERAP1 inh | rRNA inh HTS | DENV2 CPE
CCC(=O)N[C@@H]1CC[C@H](CC(=O)NCC2CC2)O[C@@H]1CO | . | -5.8 | . | . | 1.9 | .
C/C(=N\NC(=O)c1cc(-c2ccc(Br)s2)[nH]n1)c1ccncc1 | -2.9 | 33.2 | 1.1 | 3.4 | -18.0 | ?
COc1ccc(N2CCN(S(=O)(=O)c3ccc(-c4cc(C)no4)s3)CC2)cc1 | -6.3 | 85.6* | -2.0 | 0.2 | 11.2 | -4.0
Cc1ccc2c(c1)c(-c1ccccc1)nc1nncn12 | -5.5 | 46.4* | -2.2 | . | 3.6 | 10.8
Clc1nc(NCCc2ccccc2)c2cn[nH]c2n1 | -5.2 | 3.0 | -9.7 | -0.7 | -30.2* | -1.2
O=C(NCCc1ccncc1)[C@@H]1N[C@@H]2c3ccc(/C=C/c4ccccc4)c(=O)n3C[C@@H]2[C@H]1CO | . | 1.1 | . | -65.9 | -1.0 | -1.8
COc1ccc(NC(=O)COC(=O)c2c(C)noc2C)cc1Cl | -5.3 | 2.4 | -28.0 | -7.3 | -2.4 | 38.8*
C[C@H]1CN([C@@H](C)CO)S(=O)(=O)c2ccc(C#CC3CC3)cc2O[C@@H]1CN(C)Cc1ccncc1 | . | 9.0 | -11.7 | -0.5 | -48.9 | 41.7*
CCOc1ccc(CCNC(=O)CSc2cc(=O)n(C)c3ccccc23)cc1OCC | -1.3 | 56.6* | 3.6 | . | . | .
CN(C)S(=O)(=O)c1cccc(C(=O)Nc2ccc3c(c2)CCC3)c1 | -2.7 | -8.6 | -1.0 | 0.9 | -19.4* | 0.7
CCS(=O)(=O)N1C[C@@H](C)[C@H](OC)CN(C)C(=O)c2ccc(NC(=O)Nc3ccccc3Cl)cc2OC[C@H]1C | . | -1.4 | -5.0 | -1.8 | -1.0 | 1.0
Brc1ccc2ncnc(NCc3ccccc3)c2c1 | . | . | 42.4* | . | . | .
O=C(Cc1cccc(NC(=O)C2CCCN(C(=O)CCc3ccccc3)C2)c1)Nc1cccc(C(=O)N2CCOCC2)c1 (stereo not given) | -5.6 | 4.8 | 2.8 | -4.8 | -1.4 | -0.3
COc1ccc(NS(=O)(=O)c2cc(N)ccc2N2CCOCC2)cc1 | -6.2 | 19.2 | -3.9 | -0.6 | -5.3 | 1.8
COc1ccc(CN(C)C[C@@H]2Oc3c(NC(=O)c4cc(C)nn4C)cccc3C(=O)N([C@H](C)CO)C[C@H]2C)cc1 | . | 8.3 | 0.1 | -3.5 | -6.3 | 26.7*
